Test results published in PubChem BioAssay (NCI).
This is part of a sample that, as a whole, favours compounds with a hit. Of some 83,000 tested, about 20% had one in any assay.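 For each line, cells grew in 96-well plates with the test compound present at a single concentration for 48 hours.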 Unmarked numbers belong to inactive results. Activity calls are given as the source filed them. Rule for the calls: active = growth percent below 10; inactive = the rest.

Legend:
Assay in all cases: NCI-60 one-dose screen, 48 h (100 = growth as untreated, 0 = no growth, -100 = all killed)
Conditions in all cases: 10 µM unless noted
NCI-H23 lung = tested on: NCI-H23 lung
NCI-H226 lung = tested on: NCI-H226 lung
NCI-H322M lung = tested on: NCI-H322M lung
HOP-62 NSCLC = tested on: HOP-62 NSCLC
NCI-H460 lung = tested on: NCI-H460 lung
HOP-92 NSCLC = tested on: HOP-92 NSCLC
NCI-H522 lung = tested on: NCI-H522 lung
A549/ATCC NSCLC = tested on: A549/ATCC NSCLC
786-0 renal = tested on: 786-0 renal
COLO 205 colon = tested on: COLO 205 colon
DU-145 prostate = tested on: DU-145 prostate
K-562 leukemia = tested on: K-562 leukemia
MALME-3M melanoma = tested on: MALME-3M melanoma
MDA-MB-231 breast = tested on: MDA-MB-231 breast
RXF 393 renal = tested on: RXF 393 renal
SF-268 CNS = tested on: SF-268 CNS
SF-295 CNS = tested on: SF-295 CNS
SF-539 CNS = tested on: SF-539 CNS
UACC-257 melanoma = tested on: UACC-257 melanoma
M14 melanoma = tested on: M14 melanoma

Row | Compound | growth (NCI-H23 lung) | growth (NCI-H226 lung) | growth (NCI-H322M lung) | growth (HOP-62 NSCLC) | growth (NCI-H460 lung) | growth (HOP-92 NSCLC) | growth (NCI-H522 lung) | growth (A549/ATCC NSCLC) | growth (786-0 renal) | growth (COLO 205 colon) | growth (DU-145 prostate) | growth (K-562 leukemia) | growth (MALME-3M melanoma) | growth (MDA-MB-231 breast) | growth (RXF 393 renal) | growth (SF-268 CNS) | growth (SF-295 CNS) | growth (SF-539 CNS) | growth (UACC-257 melanoma) | growth (M14 melanoma)
1 | CCN(CC)c1ccc(-c2cc(-c3cc(OC)c(OC)c(OC)c3)nc(N3CCOCC3)c2C#N)cc1 | 56.2% | 8.07% (active) | 52.9% | -40.5% (active) | -1.44% (active) | -1.28% (active) | -15.6% (active) | 21.5% | 0.298% (active) | 5.62% (active) | 38.8% | 1.69% (active) | -12.6% (active) | -10.9% (active) | -9.31% (active) | 39.6% | -54.6% (active) | 35.6% | -23.5% (active) | -53.9% (active)
2 | COc1cccc(/C=C2\Oc3cc(OCCN4CCCC4)ccc3C2=O)c1 | 92.2% | 99.2% | 92.7% | 96.3% | 93.8% | 69.6% | 94.5% | 99% | 95.8% | 93.8% | 98.5% | -26.9% (active) | 104% | 96.3% | 97.5% | 91.8% | 105% | 88.9% | 111% | 98.7%
3 | COc1ccc(S(=O)(=O)N2CC3(COC3)C2)cc1NC(=O)c1[nH]c(C)c2c1CCCCC2=O | 59.4% | 53.3% | 56.3% | 40.6% | 71.2% | 48.2% | 32.3% | 62.6% | 56.5% | 37.5% | 79.6% | 45.1% | 61.1% | 47.1% | 76% | 78.1% | 52.8% | 45.3% | 51.9% | 58.1%
4 | COc1cc(/C=C/C(=O)c2c(C)oc3nc[nH]c(=O)c23)cc(OC)c1OC | 68.9% | 92.1% | 85.8% | 101% | 83.7% | 96.4% | 47.7% | 81.6% | 94.3% | 95.4% | 64.8% | 45.2% | 88.1% | 86.7% | 66.3% | 81.3% | 104% | 95.7% | 73% | 75.3%
5 | O=C1/C(=C/N2N=C(c3ccc4ccccc4c3)CC2c2ccccc2O)SC(=S)N1c1cccnc1 (stereo not given) | 43.3% | 31.7% | 46% | 25.2% | 15.3% | 77% | 21.1% | 18.8% | 14% | 27.3% | 24.8% | 10.9% | 79.5% | 53% | -8.6% (active) | 31.9% | 10.5% | -26.2% (active) | 69.1% | 7.17% (active)
6 | C#CCOc1ccc2ncnc(N3CCN(C(=O)CCl)CC3)c2c1 | 93.3% [8.25 µM] | -15.9% [8.25 µM] (active) | 99.3% [8.25 µM] | 85% [8.25 µM] | 101% [8.25 µM] | 88.7% [8.25 µM] | -59.5% [8.25 µM] (active) | 100% [8.25 µM] | 94.5% [8.25 µM] | 96.1% [8.25 µM] | 102% [8.25 µM] | 18.9% [8.25 µM] | 92.4% [8.25 µM] | 95.7% [8.25 µM] | 87.2% [8.25 µM] | 68.7% [8.25 µM] | 109% [8.25 µM] | 91.4% [8.25 µM] | 90.8% [8.25 µM] | 61.7% [8.25 µM]
7 | COc1ccc(/C=C/C(=O)c2ccc(O)c(CN3CCN(c4cc5c(cc4F)c(=O)c(C(=O)O)cn5C4CC4)CC3)c2)cc1 | 37.7% | 52.2% | 22.6% | 19.5% | 51.4% | 10.1% | 16.9% | 22.3% | 27.8% | 102% | 27.8% | 20.3% | 30.4% | 50.6% | 28.3% | 30.3% | 13.1% | 18.8% | 42% | 30.9%
8 | Oc1cccc2ccc(N/N=C/c3cc(CN4CCOCC4)c(O)c4ncccc34)nc12 | -2.08% (active) | 26.5% | 27.7% | 7.13% (active) | -7.47% (active) | 43.5% | -13.7% (active) | 5.15% (active) | 19.4% | 12.2% | 22.4% | 13.4% | 16.3% | 20% | 10.4% | 18.7% | 17.5% | 9.66% (active) | 17.8% | 4.83% (active)
9 | COc1ccccc1NS(=O)(=O)c1ccc2oc(SC(C)C)nc2c1 | 61% | 53.8% | 99.7% | 97.3% | 77.2% | 79.4% | 65.6% | 75.9% | 64.2% | 109% | 98.9% | 45.8% | 81.7% | 86.5% | 107% | 89.8% | 88.5% | 103% | 71.8% | 110%
10 | Cc1cc(C)nc(SC2=C(Nc3cc(Cl)ccc3O)C(=O)N(Cc3ccccc3)C2=O)n1 | 91.4% [30 µM] | 85.1% [30 µM] | -32% [30 µM] (active) | 102% [30 µM] | 97.4% [30 µM] | 42.9% [30 µM] | 58.6% [30 µM] | 46.6% [30 µM] | 83.4% [30 µM] | 112% [30 µM] | 95.8% [30 µM] | 58.5% [30 µM] | -56.7% [30 µM] (active) | 64.5% [30 µM] | 58.7% [30 µM] | 93.8% [30 µM] | 112% [30 µM] | 118% [30 µM] | 83.5% [30 µM] | 95.2% [30 µM]
11 | O=S(=O)(Nc1ccc(Br)c(Cl)c1)c1ccc(-c2cnc(C3CC3)o2)cc1 | 29.7% | 55.3% | 39.2% | 32.6% | 11.9% | 40.8% | -17.7% (active) | 24.9% | 39% | -2.39% (active) | 9.63% (active) | 10.2% | 30.9% | 33.6% | -10.6% (active) | 50.3% | 5.84% (active) | -19.8% (active) | 55.5% | 5.11% (active)
12 | CCCCCCN(CCCCCC)CCC(O)c1ccc2ccccc2c1 (stereo not given) | 45.3% | 79.2% | 80.9% | 101% | 51.5% | 2.35% (active) | 60.2% | 74.5% | 54.1% | 39.5% | 74.3% | 27.9% | 68.5% | 42.4% | 46.7% | 73.3% | 52.5% | 61.9% | 85.3% | 50.2%
13 | C=CC(=O)Nc1cccc(-c2nc(SC)nc(NCc3ccccc3)c2C#N)c1 | 61.1% | 46.8% | 73.8% | 73.9% | 84% | 48.1% | 31.2% | 53.4% | 66% | 98% | 60.8% | 60% | 66.4% | 62.4% | 21.9% | 49% | 67.8% | 67.7% | 64.9% | 71.3%
